According to PubChem BioAssay (NCATS):
Inconclusive results are not listed. Entries that show only a call come without a potency. A number with no mark means an inactive call. Calls of active or inactive are those of the source. The call rests on the fitted dose curve; in most records, active means well fitted curve in the direction sought with a large enough effect; inconclusive means small, poorly fitted or top-dose-only effect, or another doubt; inactive means no such curve, though single readings can be large; an effect the other way counts as inactive or inconclusive.

Columns and labels:
[1] = Primary qHTS for inhibitors of nuclear receptor binding SET domain protein 2 (NSD2) in an isogenic RCH-ACV NSD2 p.E1099K mutant (9B) (AID 1645876)
[2] = Primary qHTS for inhibitors of nuclear receptor binding SET domain protein 2 (NSD2) in an RCH-ACV wild type WT cells (2C) (AID 1645877)
Further: nearly all actives have a fitted effect of over 70% in size.

Compound | Potency [1] | Potency [2] | activity change, negative = viability loss [1] | activity change, negative = cell killing [2]
CC(=O)OC[C@@]12[C@H](O)C[C@@H](C)[C@]3(C[C@@H](c4ccoc4)OC3=O)[C@H]1C[C@H](O)C[C@]21CO1 | inactive | inactive |  | 
C[C@H]1[C@H](C)CC[C@]2(C(=O)O[C@@H]3O[C@H](CO)[C@@H](O)[C@H](O)[C@H]3O)CC[C@]3(C(=O)O)C(=CCC4[C@@]5(C)CC[C@H](O[C@@H]6O[C@H](CO)[C@@H](O)[C@H](O)[C@H]6O)C(C)(C)C5CC[C@]43C)[C@H]12 (stereo not given in full) |  |  | -7.26% [at 9.23 µM] | -8.94% [at 9.23 µM]
CC(C#N)C(C)O[C@@H]1O[C@H](CO)[C@@H](O)[C@H](O)[C@H]1O (stereo not given in full) | inactive | inactive |  | 
OCC1OC(Oc2cc(O)c3c(c2)OC(c2ccc(O)cc2)C(O)C3)C(O)C1O (stereo not given) | inactive | inactive |  | 
O=C(O)C[C@H]1CCC(=O)[C@@H]1C/C=C\CCOC1OC(CO)C(O)C(O)C1O (stereo not given in full) | inactive | inactive |  | 
